# Screens as filed in PubChem.
# Cdc42 wt GTP: modulators of GTP binding to wildtype Cdc42, primary screen, biochemical, multiplex bead flow cytometry, Bodipy-GTP. Cell division control protein 42 homolog (Homo sapiens), P60953. GST-Cdc42 beads; actives lie on both sides. percent activity (GTP binding), % at 10 µM. hit rate 0.2% among 190,000. AID 761, 2007;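 active = percent activity GTP binding at least 20 points away from the 100% baseline, either down as inhibitor or up as activator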;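 also: median bead fluorescence of bound Bodipy-FL-GTP at 100 nM; below 100% means less GTP binding so inhibitor and above means activator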
# Target sequence (P60953 whole entry, looked up): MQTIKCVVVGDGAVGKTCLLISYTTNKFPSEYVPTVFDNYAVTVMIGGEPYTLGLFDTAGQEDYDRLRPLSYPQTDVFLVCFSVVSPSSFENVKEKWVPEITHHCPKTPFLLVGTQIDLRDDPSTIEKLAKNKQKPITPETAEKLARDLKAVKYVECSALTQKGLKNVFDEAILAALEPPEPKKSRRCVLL
# Rac1 mut GTP: GTP binding modulators of activated mutant Rac1, primary screen, biochemical, bead-based flow cytometry, multiplex, fluorescent GTP. hit rate 0.11% among 190,000. GST-Rac1 activated beads; actives lie on both sides; 100% means binding = to untreated wells. percent activity (GTP binding), % at 10 µM;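 active = GTP binding at least 20 percentage points away from the 100% baseline, in either direction, so actives lie on both sides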
# Rab2 wt GTP: modulators of GTP binding to Rab2A wildtype, primary screen, biochemical, dog, bead-based flow cytometry, multiplex | Ras-related protein Rab-2A (Canis lupus familiaris), P61105 | GST-Rab2 wt beads, Bodipy-GTP binding | GTP binding activity, % at 10 µM | hit rate 0.19% among 190,000 | AID 760, 2007;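 active = GTP binding activity at least 20 points away from 100%, either lowered or raised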
# Rab7 wt modul: modulators of GTP binding to Rab7, primary screen, biochemical, wildtype, multiplex bead flow cytometry | Rab7 GTPase wild type (dog), Bodipy-FL-GTP binding | GST-Rab7 beads, fluorescent GTP binding; actives lie on both sides; untreated = 100%, excess cold GTP = 0% | GTP binding activity (percent of control), % at 10 µM | hit rate 0.055% among 190,000;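 active = fluorescent GTP binding to Rab7 beads changed by at least 20 points from the 100% baseline, either direction, mostly lower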;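 also: median green fluorescence of bound Bodipy-FL-GTP per Rab7 bead population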
# Rac1 wt modul: wildtype Rac1 GTP binding modulators, primary screen, biochemical, GST-Rac1 beads, flow cytometry, multiplex. Ras-related C3 botulinum toxin substrate 1 (Homo sapiens), P63000. fluorescent GTP binding; actives lie on both sides; 0 = cold GTP competed, 100 = untreated. GTP binding activity (% of control), % at 10 µM. hit rate 0.27% among 190,000;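 active = GTP binding activity at least 20 points away from the 100% control level, either lower or higher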
# HRas wt GTP bind: modulators of GTP binding to HRas wildtype, primary screen, biochemical, bead-based flow cytometry, multiplex | GTPase HRas (Homo sapiens), P01112 | GST-Ras wt beads, Bodipy-FL-GTP binding; actives lie on both sides | GTP binding activity, % at 10 µM | hit rate 0.14% among 190,000;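 active = GTP binding activity at least 20% away from the 100% baseline, either lowered as inhibitor or raised as activator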
# Target sequence (P01112 whole entry, looked up): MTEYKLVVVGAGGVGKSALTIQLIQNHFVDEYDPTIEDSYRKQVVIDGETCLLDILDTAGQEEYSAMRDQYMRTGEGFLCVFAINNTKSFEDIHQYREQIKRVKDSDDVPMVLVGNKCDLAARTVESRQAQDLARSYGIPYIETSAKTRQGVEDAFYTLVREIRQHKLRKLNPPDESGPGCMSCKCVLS
# Hits are given with their value; i = inactive; [ ] = dose if it differs, or a comment. Compounds with a hit are over-represented: about 0.37% of the library has one in this group of screens.
SMILES,Cdc42 wt GTP,Rac1 mut GTP,Rab2 wt GTP,Rab7 wt modul,Rac1 wt modul,HRas wt GTP bind
Cc1ccc(-n2c(SCC(N)=O)nnc2-c2cccnc2)c(C)c1,i,i,i,i,i,i
Cc1ccc(S(=O)(=O)Cc2ccc(C(=O)N3CCN(c4cc(C)ccc4C)CC3)o2)cc1,i,77,i,i,i,i
CC(C)Oc1cccc(C(=O)C2CCCN(C(=O)CCn3cnnn3)C2)c1 (stereo unspecified),i,i,i,i,i,i
COc1ccc2c(C)nc(N/C(N)=N/S(=O)(=O)c3ccc(C)cc3)nc2c1,i,i,i,i,77,i
Cc1ccc(OCC(=O)Nc2ccccc2[N+](=O)[O-])c(Br)c1,i,i,i,i,i,i
COc1cccc(-n2c(SCC(=O)NCCC3=CCCCC3)nc3n[nH]c(C)c3c2=N)c1,75,i,76,i,i,73
O=C(O)C1=C[C@H](c2ccc(Br)cc2)C[C@H](OCc2ccc(CO)cc2)O1,71,69,74,i,75,78
Cc1c(NC(=O)CCN2C(=O)c3ccccc3C2=O)c(=O)n(-c2ccccc2)n1C,i,i,i,i,78,i
Cc1ccc(-n2c(=O)[nH]c3c(oc4ccccc43)c2=O)cc1,i,i,i,i,135.0[activator],i
Cc1noc(C)c1COc1cccc(C(=O)NCc2ccccc2Cl)c1,71,74,69,67,72,52
O=C(COC(=O)/C=C/c1cccc([N+](=O)[O-])c1)NCc1ccc2c(c1)OCO2,i,79,i,i,i,i
Cc1ccccc1Cc1ccc(Cl)nn1,i,i,i,i,i,i
Cc1ccc(C)c(N2CCN(C(=O)CN(C)S(=O)(=O)c3ccc4c(c3)CCC(=O)N4)CC2)c1,76,i,77,i,79,i
CCCNC(=O)CN(c1cccc(F)c1)S(C)(=O)=O,i,i,i,i,i,i
O=C(N/N=C/c1c(O)n(Cc2ccccc2)c(=O)c2ccccc12)c1cccnc1,65,68,71,i,55,78
COc1cc(C)ccc1S(=O)(=O)n1nc(C)cc1C,i,i,i,i,i,i
CCc1ccc(C2=NN(CCC(=O)NCc3cccs3)C(=O)CC2)cc1,i,i,i,i,i,i
Cc1ccc(C(=O)c2ccccc2C(=O)O)c(O)c1,i,i,i,i,i,i
O=c1[nH]c2sc3c(c2c2nncn12)CCCC3,79,i,77,i,76,78
CC(Sc1nnc(NC2CCCCC2)s1)C(=O)Nc1ccc2c(c1)C(=O)c1ccccc1C2=O (stereo unspecified),i,i,77,i,75,i
COc1ccc(N/C=C/c2nc(SC)nnc2C)cc1,67,i,66,i,64,69
CCOC(=O)COc1ccc(Br)cc1/C=C/c1[nH]c(=O)[nH]c(=O)c1[N+](=O)[O-],i,i,i,i,i,i
COc1ccc(OCc2nc3c4cc(OC)c(OC)cc4nc(=S)n3[nH]2)cc1,i,i,i,i,77,i
CCOC(=O)c1cccc(NC(=S)NCc2ccc(C)cc2)c1,i,i,i,i,i,i
CCOC(=O)c1c(CSc2ccccc2)n(C)c2cc(Br)c(OCC(O)CNC(CO)(CO)CO)cc12 (stereo unspecified),i,i,i,i,120[activator],i
SMILES,Cdc42 wt GTP,Rac1 mut GTP,Rab2 wt GTP,Rab7 wt modul,Rac1 wt modul,HRas wt GTP bind
O=c1cc(-c2ccccc2)n(S(=O)(=O)c2ccccc2)o1,i,i,i,i,i,i
O=C(COc1ccccc1/C=C\c1[nH]c(=O)[nH]c(=O)c1[N+](=O)[O-])Nc1ccccc1,73,77,77,i,79,79
COc1ccc(CCNC(=O)C2CCCN2C(=O)NC2CCCCC2)cc1OC (stereo unspecified),141[activator],i,128[activator],i,143[activator],122[activator]
C/C(=N\Nc1ccc(S(N)(=O)=O)cc1[N+](=O)[O-])c1ccc2c(c1)OCO2,i,i,i,i,76.0,i
O=C(COC(=O)Cn1cnc2ccccc2c1=O)Nc1cc(Cl)ccc1[N+](=O)[O-],i,i,i,i,i,i
O=C(O)CCC(=O)Nc1ccc(C(=O)OC2CCCCC2)cc1,i,i,i,i,i,i
Cc1cc(NS(=O)(=O)c2ccc(Nc3nc(-c4ccc(C)c(C)c4)cs3)cc2)no1,i,i,i,i,i,i
O=C(CSc1ccc2nnc(-c3ccc(F)cc3)n2n1)N1CCCc2ccccc21,i,i,i,i,i,i
CC(=O)Nc1ccc(-c2ccc3nnc(C)n3n2)cc1,i,i,i,i,i,i
O=[N+]([O-])c1ccc(/C=N/N=C/c2ccc([N+](=O)[O-])o2)o1,i,i,i,i,i,i
Cc1c(NS(=O)(=O)c2ccc3c(c2)Cc2ccccc2-3)c(=O)n(-c2ccccc2)n1C,78,76,i,i,i,i
Cc1nnc2ccc(-c3cccc(NC(=O)c4ccco4)c3)nn12,64,75,63,77,56,65
COc1ccc(-c2noc(CCC(=O)N3CCN(c4cc(C)ccc4C)CC3)n2)cc1,i,75,78,i,i,i
COc1ccc([N+](=O)[O-])cc1NC(=O)Cc1ccc(Cl)cc1,i,i,i,i,i,i
COc1ccc2c(C)cc3nncn3c2c1,i,i,i,i,79,i
O=C(/C=C\c1ccccc1OC(=O)c1ccccc1F)c1cc2ccccc2o1,i,i,i,i,i,i
CCCc1cc2c(cc1NC(=O)c1ccco1)OCO2,i,i,i,i,i,i
COc1ccc(NC(=S)NCCCCCC(=O)C[N+](=O)[O-])cc1,i,i,i,i,i,i
N#CCc1c(C#N)c(N)nc(N2CCN(C=O)CC2)c1C#N,78,i,77,i,73,79
CCCC(=O)Nc1nc(C)c(-c2csc(Nc3cc(OC)ccc3OC)n2)s1,i,i,i,i,i,i
CC1=C(C#N)c2nc(N)c(C#N)c(C)c2/C1=C\c1ccc(-c2ccccc2C(=O)O)o1,78,i,76,i,75,i
Cc1ccc(-c2csc3nc4c5ccccc5c(NCCCN5CCOCC5)nn4c(=O)c23)cc1,57,i,59,i,60,60
COc1ccc(NC(=O)c2sccc2C)cn1,i,i,i,i,i,i
COc1ccc(C(=O)Nc2cccc(-c3cc4ccccc4oc3=O)c2)cc1[N+](=O)[O-],i,i,i,i,i,i
COc1ccc(OC)c(Nc2nc(-c3sc(N)nc3C)cs2)c1,77.0,i,i,i,79.0,79.0
COc1cc(NS(=O)(=O)c2ccc(N)cc2)nc(OC)n1,i,i,i,i,i,i
